Shown is part of a subset that was picked to be rich in hits.
KDM5B inhibitor = Primary screen for KDM5B Histone Demethylases FDH-coupled qHTS; KDM5B demethylase, FDH-coupled NADH fluorescence (FDH is formaldehyde dehydrogenase); AID 1347165, 2019; Potency, µM (titrated, usually from 57.7 µM), hits mostly inhibitors; actives 2.6% (n = 220,000); active = well fitted inhibition curve with a large enough effect; note: nearly all actives have a fitted effect of over 70% in size
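Compound dilutions met 200 nM (final) KDM5BΔAP for 10 min at room temperature before substrate addition. The substrate mix held 12.5 µM H3K4me3 with cofactors 25 µM α-ketoglutarate and 50 µM Fe²⁺. NADH signal gain over 30 min defined activity.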
Hits are given with their value; - = inactive; ! = not confirmed by another sample.

SMILES	KDM5B inhibitor
CCC1Oc2ccc(NC(=O)Cc3ccc(OC)cc3)cc2CN(Cc2ccc(OC)cc2)C1=O (centres undefined)	-
O=C(CCn1ccc2ccccc21)NC1CCCCCC1	-
Cc1nn(Cc2cc(C(=O)O)c3ccccc3n2)c(C)c1Br	-
COc1ccc(C(=O)COC(=O)c2cc(S(N)(=O)=O)ccc2F)c(OC)c1	-
O=C(NC1CCCCCC1)c1cnn2c(C(F)(F)F)cc(-c3ccco3)nc12	-
O=C(Nc1cccnc1)c1cc(-c2ccccc2F)cc2c1OCCN2Cc1cccnc1	35.5µM
O=C(O)CCCCCc1ccc(CCCCC(=O)O)s1	-
CCCn1nc(C(=O)NC(c2ccc(OCC)c(OCC)c2)C(C)C)c2ccccc2c1=O (centres undefined)	-
Cc1ccc(CNC(=O)NC(=O)C(F)(F)F)cc1	-
Cc1nc2ccccc2nc1SCC(=O)NC1CCCCC1	-
O=C(Nc1cccc(Cl)c1F)N1CCC(OC2CCN(Cc3ccccc3)CC2)CC1	-
COc1ccccc1C(=O)NCCn1ccn2nc(-c3cc(C)ccc3C)cc2c1=O	-
CCOc1ccc(CN(C(=O)c2cc(=O)c3ccc(C)c(C)c3o2)C2CCS(=O)(=O)C2)cc1 (centres undefined)	-
CCOCCCn1c(=NC(C)=O)c(C#N)cc2c(=O)n3cccc(C)c3nc21	-
CC(NC(=O)CSc1ccc2c(c1)OCCCO2)c1cccc2ccccc12 (centres undefined)	-
O=C(NC1CCN(c2cc(-c3cccs3)[nH]n2)CC1)c1ccccc1	-
COCc1ccc(C(=O)NCC2COc3cc(OC)ccc3C2)o1 (centres undefined)	-
O=C(NC1CCN(c2cc(-c3cccs3)[nH]n2)C1)c1ccc(F)c(F)c1 (centres undefined)	13µM
COc1cccc(C2C(C#N)=C(N)Oc3cc(C)n(CCCN4CCOCC4)c(=O)c32)c1 (centres undefined)	-
O=C(CSc1ccc2c(c1)OCCO2)NC(c1ccccc1)c1cccs1 (centres undefined)	-
Cc1[nH]c2ccccc2c1C(=O)COC(=O)Cc1c[nH]c2ccccc12	-
COc1ccc2oc(=O)c(-c3nc(-c4ccccn4)no3)cc2c1	-
Cc1noc([C@@H](C)NC(=O)c2cccs2)c1C(=O)O	-
COc1cc2c(cc1OC)C(C[C@H]1CN(S(=O)(=O)c3ccc(Cl)cc3)CC[C@H]1CC(=O)O)=NCC2	28µM
COc1ccc(Cl)cc1-c1ccc2c(c1)C(=O)N1CCN(C(=O)CC(C)(C)C)C[C@@H]1C(=O)N2	-
SMILES	KDM5B inhibitor
C/C(Cl)=C\C[N+]1(C/C=C(\C)Cl)CCCCC1	-
CC1=C(C)CC(C(=O)NC(C)C(C)(C)C)C(C(=O)O)C1 (centres undefined)	-
CCC(C)[C@@H](NC(=O)NCc1ccc(C)cc1)C(=O)OC (some centres undefined)	-
Cc1nc2cc(F)ccc2cc1C(=O)N1CCN(Cc2ccccc2F)CC1	-
Cc1ccc(NC(=S)NCc2ccc(Cl)cc2)cc1	-
COc1ccc(-c2noc([C@@H]3CCCN3C(=O)Cc3ccccc3C)n2)cc1OC	28µM
O=C(COc1ccccc1)N1CCC(n2cc(-c3nc(-c4ccccc4)no3)nn2)CC1	-
O=C(Nc1ccc(N2CCOCC2)cc1)[C@H]1CN(Cc2ccccc2)C[C@H]1C(=O)O	-
O=C(Nc1ccc(Br)cc1F)c1ccc2nc(N3CCOCC3)sc2c1	-
CN(C)C(=O)N1CCC2(CC1)CN(C(=O)c1cccc3[nH]ccc13)Cc1ccccc1O2	50µM
Cc1ccc(OCC(=O)N2CCc3ccccc3C2)c(Br)c1	-
COc1cccc(Nc2ncc3c(n2)C(C)(C(=O)NCCN2CCOCC2)CC3)c1 (centres undefined)	-
O=C(CCc1c[nH]c2ccccc12)N(CC(F)(F)F)C1CC1	-
COc1ccc(COC(=O)C2=C(C)NC(=O)CC2c2cc3c(cc2Br)OCO3)cc1 (centres undefined)	-
CN1CCN(c2cc(N3CCCC(CN4CCCCC4)C3)nc(N)n2)CC1 (centres undefined)	-
CCCOc1cccc(-c2cc(C(=O)NC(C)C)c3ccccc3n2)c1	-
O=C(O)C(c1c[nH]c2ccc(CO)cc12)N1CCN(Cc2cccs2)CC1 (centres undefined)	-
Cc1ccc(N2C(=O)CC(c3cccs3)C3=C2CCCC3=O)cc1 (centres undefined)	-
CC(C)(Oc1nn(CC2CCOCC2)c2ccccc12)C(=O)NC1CCOCC1	35µM
COc1ccccc1C(=O)Nc1ccc2oc(-c3ccc(Cl)cc3)nc2c1	-
COc1ccc(-n2c(=O)c3c(n2Cc2ccccc2)CN(Cc2ccc(F)cc2)CC3)cc1	-
CN(C(=O)CN1CCN(Cc2ccccc2)CC1)c1ccccc1C(=O)NCc1ccco1	-
CCc1nc(C)c(C(=O)N[C@H]2COC[C@H]2Cc2cc(C)no2)s1	-
Cc1cc(-c2cccc(CCOc3cnc4c(ccn4CC(=O)O)c3)c2)ccn1	35µM
COc1cccc(CN2Cc3nc(-c4cncnc4)ccc3OCC2=O)c1	-
SMILES	KDM5B inhibitor
O=C(CSCc1ccc([N+](=O)[O-])cc1)N/N=C/c1ccco1	-
FC(F)(F)c1cccc2c(N3CCC4(CCCN4Cc4ncc[nH]4)CC3)ccnc12	28µM
CCCNC(=O)C1=CC(c2cccs2)=NS(=O)(=O)N1C	-
Cn1cc(-c2nc(N3CCOCC3)cc3c2CN(c2ccccc2)C3=O)cn1	20µM
Cc1nn2c(c1-c1ccccc1C(C)C)N(C(=O)C1CCOCC1)CCC2	-
CSc1ccccc1C(=O)NCc1coc(-c2cccs2)n1	-
CCC1(c2ccccc2)NC(=O)N(Cc2coc(-c3cccs3)n2)C1=O (centres undefined)	-
COc1ccc(-c2cc(C(=O)NCc3cc(C)on3)c3c(c2)N(C)CCO3)cc1OC	35µM
CC(=O)Nc1ccccc1C(=O)N1CCN(C(c2ccccc2)c2ccccc2)CC1	-
CCCCn1cc(S(=O)(=O)c2ccc(OCC)cc2)c(=O)c2cc(C)ccc21	-
CO[C@@H]1COCC[C@H]1NC(=O)CCc1ccc(-c2ccc(Cl)cc2)[nH]1	28µM
Cc1ccccc1C(=O)NC1CCN(c2nc3ncccc3o2)CC1	31.6µM
CCC(=O)Nc1nc2c(C)cc(NS(=O)(=O)c3cccc(Cl)c3C)cc2s1	-
CCCCc1ccc(NC(=O)N2CCC3(CC2)OCCO3)cc1	-
CCc1cccc(NC(=S)N(CCC(C)C)C(C)c2cccs2)c1 (centres undefined)	-
CCNc1nc(-c2[nH]c(C)c(C(=O)OC)c2C)cs1	-
O[C@@H]1C[C@@H](c2nnc3n2CCN(Cc2ccc(F)c(F)c2)C3)N(Cc2ccccc2)C1	-
CC1CCC(C(=O)NNC(=O)OC(C)(C)C)CC1 (centres undefined)	-
COc1cc(OC)c(NC(=O)CN2C(=O)NC3(CCOCC3)C2=O)cc1Cl	-
COc1cc(-c2ccnc3nc(C4CCCCC4)nn23)cc(OC)c1OC	25µM
C=CCNC(=S)Nc1ccc(Cl)cc1Cl	-
O=C(Nc1ccccc1)NC1CCN(c2nc3ncccc3o2)CC1	25.1µM!
Cc1noc(-c2ccc(OC3CN(C(=O)Nc4cccc(F)c4)C3)cc2)n1	-
COc1cncc(Nc2cnc3ccc(-c4ccccc4OC)nn23)c1	-
CCOP(=O)(OCC)c1nc(Cc2ccc(Cl)cc2)oc1NCc1ccc2c(c1)OCO2	-
O=C(NCc1nnc2c(-c3nc(C4CC4)no3)cccn12)c1ccc(F)c(Cl)c1	28.2µM
CCOC(=O)CCCOc1cccn2c(=O)c(-c3cc(C)n(-c4ccccc4)n3)c(C)nc12	25µM
Cc1cc(=O)oc2cc(OCc3nc(-c4cccc(Cl)c4)no3)ccc12	-
CC(=O)NC1(C)CCCN(Cc2cccc(-c3c(C)noc3C)c2)C1 (centres undefined)	-

Source: PubChem (National Center for Advancing Translational Sciences (NCATS))
